# L3MBTL1 block: blocks human L3MBTL1; Q9Y468; AlphaScreen L3MBTL1–H3K9me1 peptide binding; Potency, µM (series often up to 57.1 µM), for the others: at the highest dose activity, negative = inhibition, most hits filed as inhibitors; 230,000 tested, 0.66% active; AID 485360; note: % is set by controls: 0 for no effect and ±100 for the full control effect; nearly all actives have a fitted effect of over 60% in size
# Target sequence (Q9Y468 whole entry, looked up): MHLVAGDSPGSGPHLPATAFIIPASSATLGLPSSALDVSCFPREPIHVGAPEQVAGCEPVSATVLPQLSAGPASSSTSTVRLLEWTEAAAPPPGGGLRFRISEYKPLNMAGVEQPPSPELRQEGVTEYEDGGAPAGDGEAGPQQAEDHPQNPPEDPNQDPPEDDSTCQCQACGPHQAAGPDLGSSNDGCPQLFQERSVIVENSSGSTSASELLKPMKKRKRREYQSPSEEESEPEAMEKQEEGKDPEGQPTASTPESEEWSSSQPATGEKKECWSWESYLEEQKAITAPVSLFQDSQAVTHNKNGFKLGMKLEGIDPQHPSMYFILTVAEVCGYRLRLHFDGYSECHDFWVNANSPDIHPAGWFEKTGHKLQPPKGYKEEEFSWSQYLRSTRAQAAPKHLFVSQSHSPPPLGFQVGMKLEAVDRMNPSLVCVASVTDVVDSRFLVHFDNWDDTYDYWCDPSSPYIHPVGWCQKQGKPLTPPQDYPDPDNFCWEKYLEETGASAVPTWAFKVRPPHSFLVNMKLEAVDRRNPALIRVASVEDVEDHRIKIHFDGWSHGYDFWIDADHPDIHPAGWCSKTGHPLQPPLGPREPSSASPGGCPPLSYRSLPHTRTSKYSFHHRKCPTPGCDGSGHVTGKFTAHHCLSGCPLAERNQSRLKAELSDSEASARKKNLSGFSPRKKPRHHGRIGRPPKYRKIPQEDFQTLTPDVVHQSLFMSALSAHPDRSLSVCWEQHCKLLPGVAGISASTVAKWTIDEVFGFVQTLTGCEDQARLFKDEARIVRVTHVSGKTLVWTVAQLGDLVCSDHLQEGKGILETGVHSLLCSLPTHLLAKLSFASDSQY
#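 Displacement of a biotinylated histone H3(1-15) peptide monomethylated at Lys9 (75 nM) from L3MBTL1 (50 nM) was measured by AlphaScreen after a 30 min room-temperature compound incubation; cefsulodin titration served as intraplate control.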
# BAZ2B inh: BAZ2B (human) inhibition; Q9UIF8; AlphaScreen BAZ2B-H3K14Ac peptide displacement; Potency, µM (highest dose often 114 µM), inactives show top-dose activity change, negative = inhibition, usual class: inhibitors; 360,000 tested, 4.4% active; AID 504333; note: % is set by controls: 0 for no effect and ±100 for the full control effect; nearly all actives have a fitted effect of over 60% in size
#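 Complex of BAZ2B and biotin-H3K14Ac (50 nM apiece) forms over 30 min at RT, then faces library compounds up to 110 uM for another 30 min; AlphaScreen beads added, 20 min dark incubation, luminescence read.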
# HP1b binding inh: HP1-beta chromodomain-methylated histone interaction inhibition; AID 540317; AlphaScreen HP1-beta / biotin-H3K9me3 peptide binding; 390,000 tested, 0.56% active; Potency, µM (doses to about 114 µM), for the others: top-dose activity change, negative = inhibition, usual class: inhibitors; P83916; note: nearly all actives have a fitted effect of over 70% in size
#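 Compound inhibition of the preformed complex between 50 nM HP1-beta and 50 nM biotinylated H3K9me3 peptide was read by AlphaScreen. Buffer was PBS pH 7.4 with 0.01% Tween-20. Incubations ran 30 min at room temperature, with 10 ug/mL donor/acceptor beads.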
# Sfp inh: inhibitors of Bacillus subtilis Sfp phosphopantetheinyl transferase; Q9F4F7; Biochemical Sfp PPTase activity, qHTS; AID 1490; Potency, µM, for the others: largest response in the series, negative = inhibition, actives largely listed as inhibitors; 310,000 tested, 3.5% active;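 note: the enzyme is Sfp with the accession as filed and its product quenches rhodamine fluorescence; 0% = enzyme reaction without inhibitor and -100% = no enzyme wells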
#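 Compounds were incubated with enzyme (final 15 nM) for 15 min at room temperature before substrate addition started the reaction. Fluorescence at 525 nm excitation, 598 nm emission was recorded immediately and after 30 minutes.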
# JMJD2A Tudor: JMJD2A Tudor domain (human) inhibition. Potency, µM (top dose mostly 114 µM), without a hit: at the top dose activity change, negative = inhibition, hits mostly inhibitors. O75164. AlphaScreen JMJD2A-Tudor / H3K4me3 peptide binding. 390,000 tested, 4.4% active; note: % is set by controls: 0 for no effect and ±100 for the full control effect; nearly all actives have a fitted effect of over 50% in size
# G9a inh: inhibitors of human histone lysine methyltransferase G9a; AID 504332; G9a H3K9 monomethylation, AlphaScreen, 2 h; Potency, µM (highest dose often 102 µM), for the others: top-dose activity, negative = inhibition, hits mostly inhibitors; 350,000 tested, 8.8% active; Q96KQ7; note: % is set by controls: 0 for no effect and ±100 for the full control effect; nearly all actives have a fitted effect of over 75% in size
#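 Signal arises when biotinylated H3K9 peptide, once monomethylated, bridges streptavidin donor and antibody-captured acceptor beads. Enzyme at 20 nM was preincubated 15 min with test compounds; peptide 500 nM and SAM 20 uM then reacted for 2 h.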
# * marks the source's active call; other numbers are inactive results; ? = inconclusive; . = not tested or not shown; ! = a repeat was not active; [ ] = another dose, or the depositor's remark. Most compounds without a hit are left out; they make up all but 12% or so of the library. Calls come from the whole dose curve; as a rule, active = well fitted curve in the direction sought with a large enough effect; inconclusive = small, poorly fitted or top-dose-only effect, or another doubt; inactive = no such curve, though single readings can be large; an effect the other way counts as inactive or inconclusive. Potency is the fitted concentration of half-maximal effect.
SMILES,L3MBTL1 block,BAZ2B inh,HP1b binding inh,Sfp inh,JMJD2A Tudor,G9a inh
CC1=CCC2CC1C2(C)C (configuration not stated),.,.,.,20%,.,17%[59 µM]
N#CCCN(Cc1cccnc1)C(=S)NC(=O)c1ccco1,-17%,?,12%,12%,22µM*,10µM*
COc1ccc([N+](=O)[O-])cc1/C=N/Nc1nn[nH]n1,28%,?,16%,-12%,-6%,45µM*
COc1ccc(Nc2nc(C(=O)N3CCc4ccccc4C3)cs2)cc1,3%,?,?,-4%,45µM*,.
N#Cc1ccccc1OCC(=O)C1CC1,-1%,0%,29%,22%,0%,22%[59 µM]
O=C(O)c1ccccc1NS(=O)(=O)c1cccc(C(F)(F)F)c1,.,-11%,8%,7%,-27%,-6%[2.33 µM]
O=C(O)c1ccc(/C=C2\CCCc3c2nc2ccccc2c3C(=O)O)cc1,.,-11%,23%,13%,-5%,?
NS(=O)(=O)c1ccc(NC2=CC(=O)C(=O)c3ccccc32)cc1,?,?,-8%,-16%,22µM*,.
O=C1C2=C(Nc3ccccc3SC2c2ccc(Cl)c(Cl)c2)c2ccccc21 (configuration not stated),.,.,?,.,8.9µM*,13µM*
COc1ccc(S(=O)(=O)NCc2ccccn2)cc1NC(=O)c1ccccc1C,-11%,?,11%,.,1µM*,-35%
CCN(CC)C1CC(=O)N(c2cccc(Cl)c2)C1=O (configuration not stated),3%,-5%,31%,-2%,-7%,8.9µM*
O=C1C2C(c3ccccc3)CC=CC2C(c2cccc(Br)c2)N1Cc1ccccc1 (configuration not stated),.,.,6%,0%,-10%,.
O=C(c1ccc(Sc2ccccc2)c([N+](=O)[O-])c1)N1CCOCC1,.,-26%,-6%,1%,-32%,-7%
Cc1c(-n2c(O)c(C3=c4ccccc4=NC3=O)sc2=S)c(=O)n(-c2ccccc2)n1C,-5%,-31%,-12%,?,-6%,45µM*
CC(Nc1ccc(-c2nc(-c3ccncc3)no2)cc1[N+](=O)[O-])c1ccccc1 (configuration not stated),.,1%,14%,.,-5%,-21%[59 µM]
CC(=O)OCC1C2CC[C@H]3C(OCc4ccc(F)cc4C(F)(F)F)OC[C@]4(C)[C@H]3C2=C(CN4C(=O)OC(C)(C)C)[C@H](C)C1COC(C)=O (some centres not stated),.,.,.,38%,.,.
COc1cc(OC)c(OC)cc1CN1CCC(O)CC1,4%,?,?,-10%,18µM*,?
CC(C)(C)OC(=O)N1CCC(c2c(C(=O)N3CCN(c4ccccn4)CC3)cnn2-c2ccc(F)cc2)CC1,.,14%[57.1 µM],13%,.,-15%,-3%[59 µM]
Nc1c(C(=O)O)ccc2c1C(=O)c1ccccc1C2=O,-21%,35µM*,?,5%,?,35µM*
Cc1cc(OCC(=O)Nc2ccc(N3CCCC3)cc2)cc(C)c1Cl,.,?,-13%,-29%,?,-20%[12.7 µM]
Cn1cccc1Cc1nnc(SCC(=O)Nc2ccc(F)cc2)n1-c1ccc(F)cc1,?,?,-17%,-20%,?,45µM*
CSc1ccc(COC(=O)c2cc([N+](=O)[O-])ccc2N2CCOCC2)cc1,-16%,-30%,?,.,?,45µM*
COc1ccc(-c2csc(NCc3ccco3)n2)cc1C,.,45µM*,?,-4%,?,?
CC(=O)C1=NN(c2ccccc2)C(c2cccs2)N1c1ccc(N(C)C)cc1 (configuration not stated),.,45µM*,?,9%,14µM*,28µM*
COc1ccc(C2Nc3ccccc3C(=O)N2Cc2ccco2)cc1COc1ccc(NC(C)=O)cc1 (configuration not stated),-3%,-6%,8%,?,89µM*!,?
SMILES,L3MBTL1 block,BAZ2B inh,HP1b binding inh,Sfp inh,JMJD2A Tudor,G9a inh
COc1cc(Cl)c(NS(=O)(=O)c2ccc(-c3coc(C)n3)cc2)c(OC)c1,.,1%,20%[57 µM],.,-14%,3%[59 µM]
COc1ccc(Nc2nc3ccccc3nc2NS(=O)(=O)c2cccs2)c(OC)c1,.,-15%,33%,16%,-20%,?
Cn1c(SCC(=O)c2ccc3c(c2)OCO3)nnc1C1COc2ccccc2O1 (configuration not stated),-4%,6%,37%,-21%,50µM*,?
Cc1ccc(S(=O)(=O)c2c(N)n(CCN3CCOCC3)c3nc4ccccc4nc23)cc1C,46%,2%,35%,-1%,3%,24%[12.7 µM]
CC1CC(=O)NN1C(=O)c1ccccc1 (configuration not stated),3%,79µM*,-17%,10%,28µM*,79µM*
COc1ccc(C2CC(=O)c3cnc(NC(=O)c4ccco4)nc3C2)cc1 (configuration not stated),.,-28%,16%,9%,-25%,21%
COc1ccc(OCC2Cc3c(-c4ccccc4)nc4c(c3CO2)CN(CCOc2ccccc2)CC4)cc1 (configuration not stated),.,.,.,14%,.,.
COC(=O)N1CCC2(CCN(C(=O)Nc3cccc(C#N)c3)CC2)CC1,.,.,.,25%,.,14%[12.7 µM]
CCc1cc(C(=O)Nc2cc(Cl)ccc2N2CCN(C)CC2)sc1C,4%,-6%,2%,.,-23%,?
Clc1ccc(-c2csc(=Nc3cccnc3)n2CCCn2ccnc2)cc1Cl,?,11µM*,?,-8%,40µM*,11µM*
Cc1nn(-c2cccc(Cl)c2)c2c1C(c1cccnc1)C(C#N)=C(N)O2 (configuration not stated),-10%,50µM*,-15%,-4%,?,45µM*
Cc1ccc2nc(SCC(=O)Nc3ccc(C(N)=O)cc3)[nH]c2c1,.,16%,?,8%,-12%,40µM*
CCOc1cc(C(=S)N2CCOCC2)ccc1OS(=O)(=O)c1ccccc1,-10%,-9%,28%,-11%,-19%,-6%[59 µM]
CN(C(=O)COC(=O)CSc1ccc(C(N)=O)cc1[N+](=O)[O-])C1CCS(=O)(=O)C1 (configuration not stated),4%,6%,-3%,.,-10%,-41%
CC(=O)C1C(=O)c2c(cccc2[N+](=O)[O-])C1=Nc1ccc(S(N)(=O)=O)cc1 (configuration not stated),-16%,?,7%,?,?,40µM*
Cc1ccccc1-c1cc(N(C)C)ncn1,.,.,.,9%,.,4%[0.501 µM]
